# Tests used:
# Experiment in all cases: DAPPL (digital affinity profiling via proximity ligation, sequencing); 10 mM Tris-HCl pH 7.5, 50 mM NaCl, 1 mM DTT, 4% glycerol, room temperature, 30 min; GST-TFs on glutathione beads, 16-mer random dsDNA library, 0.1% formaldehyde crosslink after washing; high values mean tight binding
# [1] = molecular target: T1, FLI1 (Homo sapiens, UniProt Q01543 1-452); conditions: protein: recombinant; tags: N-terminal GST; dsDNA, one strand shown
# T1 sequence: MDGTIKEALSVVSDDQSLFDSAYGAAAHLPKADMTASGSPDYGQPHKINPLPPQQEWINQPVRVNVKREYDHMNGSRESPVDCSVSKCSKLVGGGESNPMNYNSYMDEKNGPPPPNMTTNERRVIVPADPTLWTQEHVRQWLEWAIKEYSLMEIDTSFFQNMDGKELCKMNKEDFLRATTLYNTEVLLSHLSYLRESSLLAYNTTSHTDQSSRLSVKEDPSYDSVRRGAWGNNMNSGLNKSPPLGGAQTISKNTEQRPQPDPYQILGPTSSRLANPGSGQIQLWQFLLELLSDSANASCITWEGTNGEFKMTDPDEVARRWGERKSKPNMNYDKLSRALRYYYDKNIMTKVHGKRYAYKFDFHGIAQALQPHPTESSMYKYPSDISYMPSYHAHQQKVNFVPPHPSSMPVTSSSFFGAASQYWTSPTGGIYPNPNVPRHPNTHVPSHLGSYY
# Method in brief: (§1)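 A tag-only sample was pooled with DNA-barcoded human transcription factors that had been expressed in yeast as GST fusions and captured on glutathione beads. The pools were incubated for 30 min at room temperature with 200 nmole of a random double-stranded 16-mer DNA library in Tris/NaCl/DTT/glycerol buffer, then washed, crosslinked with 0.1% formaldehyde, proximity-ligated (BsaI/T4 ligase, 1 h, 37 °C), PCR-amplified and sequenced on an Illumina NextSeq500. Binding signal is each hexamer's read frequency for a factor divided by its frequency for the tag-only sample.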
# [2] = molecular target: T2, ELK1 (Homo sapiens, UniProt P19419 1-428); conditions: protein: recombinant; tags: N-terminal GST; dsDNA, one strand shown
# T2 sequence: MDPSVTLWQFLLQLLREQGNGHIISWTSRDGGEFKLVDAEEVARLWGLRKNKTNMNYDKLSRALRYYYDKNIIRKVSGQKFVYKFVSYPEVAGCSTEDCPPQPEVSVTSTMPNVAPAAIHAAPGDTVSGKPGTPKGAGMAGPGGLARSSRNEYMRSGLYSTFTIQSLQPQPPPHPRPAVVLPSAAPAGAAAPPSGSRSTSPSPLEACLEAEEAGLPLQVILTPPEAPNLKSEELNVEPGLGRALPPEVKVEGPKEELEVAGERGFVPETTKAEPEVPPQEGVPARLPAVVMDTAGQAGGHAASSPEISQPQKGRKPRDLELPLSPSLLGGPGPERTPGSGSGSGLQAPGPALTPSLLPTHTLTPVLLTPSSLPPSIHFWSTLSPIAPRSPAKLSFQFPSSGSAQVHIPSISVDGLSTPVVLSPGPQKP
# Method in brief: as §1
# [3] = molecular target: T3, GABPA (Homo sapiens, UniProt Q06546 1-454); conditions: protein: recombinant; tags: N-terminal GST; dsDNA, one strand shown
# T3 sequence: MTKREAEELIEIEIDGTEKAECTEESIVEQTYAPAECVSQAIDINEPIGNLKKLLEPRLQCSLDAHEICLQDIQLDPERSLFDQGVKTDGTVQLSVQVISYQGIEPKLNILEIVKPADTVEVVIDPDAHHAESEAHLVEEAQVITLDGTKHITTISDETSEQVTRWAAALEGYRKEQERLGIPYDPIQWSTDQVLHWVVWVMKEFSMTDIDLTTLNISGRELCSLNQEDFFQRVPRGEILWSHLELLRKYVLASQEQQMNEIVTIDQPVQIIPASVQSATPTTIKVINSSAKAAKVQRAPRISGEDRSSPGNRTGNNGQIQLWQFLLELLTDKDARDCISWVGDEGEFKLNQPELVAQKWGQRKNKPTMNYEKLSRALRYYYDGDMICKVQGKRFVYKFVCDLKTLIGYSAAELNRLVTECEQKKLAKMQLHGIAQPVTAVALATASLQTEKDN
# Method in brief: as §1
# [4] = molecular target: T4, ERG (Homo sapiens, UniProt P11308 1-479); conditions: protein: recombinant; tags: N-terminal GST; dsDNA, one strand shown
# T4 sequence: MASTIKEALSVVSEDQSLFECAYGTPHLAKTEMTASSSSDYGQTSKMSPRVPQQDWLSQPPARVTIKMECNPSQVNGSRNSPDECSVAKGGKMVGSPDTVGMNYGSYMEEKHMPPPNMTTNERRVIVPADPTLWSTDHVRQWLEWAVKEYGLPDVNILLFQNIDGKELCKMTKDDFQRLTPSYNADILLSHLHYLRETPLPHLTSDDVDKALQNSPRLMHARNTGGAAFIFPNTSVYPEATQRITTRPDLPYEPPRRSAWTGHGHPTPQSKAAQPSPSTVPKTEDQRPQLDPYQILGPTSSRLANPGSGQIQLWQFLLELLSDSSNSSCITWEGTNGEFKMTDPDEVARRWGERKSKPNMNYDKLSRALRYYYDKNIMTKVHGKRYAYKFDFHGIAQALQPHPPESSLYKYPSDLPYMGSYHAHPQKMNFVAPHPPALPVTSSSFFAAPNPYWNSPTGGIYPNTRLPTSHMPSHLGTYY
# Method in brief: as §1
# [5] = molecular target: ELF1 (Homo sapiens, UniProt P32519 1-619); conditions: protein: recombinant; tags: N-terminal GST; dsDNA, one strand shown
# Method in brief: as §1
# [6] = molecular target: T5, EHF (Homo sapiens, UniProt Q9NZC4 1-300); conditions: protein: recombinant; tags: N-terminal GST; dsDNA, one strand shown
# T5 sequence: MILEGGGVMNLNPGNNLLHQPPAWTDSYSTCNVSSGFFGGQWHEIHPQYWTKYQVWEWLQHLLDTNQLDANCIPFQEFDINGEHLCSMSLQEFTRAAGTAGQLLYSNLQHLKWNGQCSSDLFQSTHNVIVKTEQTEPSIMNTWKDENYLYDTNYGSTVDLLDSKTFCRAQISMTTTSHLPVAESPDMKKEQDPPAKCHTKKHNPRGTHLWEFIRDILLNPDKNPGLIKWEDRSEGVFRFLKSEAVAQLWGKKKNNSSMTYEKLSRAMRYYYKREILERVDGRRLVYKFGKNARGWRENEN
# Method in brief: as §1
# [7] = molecular target: SPI1 (Homo sapiens, UniProt P17947 1-270); conditions: protein: recombinant; tags: N-terminal GST; dsDNA, one strand shown
# Method in brief: as §1
# [8] = molecular target: SPIB (Homo sapiens, UniProt Q01892 1-262); conditions: protein: recombinant; tags: N-terminal GST; dsDNA, one strand shown
# Method in brief: as §1
# [9] = molecular target: T6, ELK3 (Homo sapiens, UniProt P41970 1-407); conditions: protein: recombinant; tags: N-terminal GST; dsDNA, one strand shown
# T6 sequence: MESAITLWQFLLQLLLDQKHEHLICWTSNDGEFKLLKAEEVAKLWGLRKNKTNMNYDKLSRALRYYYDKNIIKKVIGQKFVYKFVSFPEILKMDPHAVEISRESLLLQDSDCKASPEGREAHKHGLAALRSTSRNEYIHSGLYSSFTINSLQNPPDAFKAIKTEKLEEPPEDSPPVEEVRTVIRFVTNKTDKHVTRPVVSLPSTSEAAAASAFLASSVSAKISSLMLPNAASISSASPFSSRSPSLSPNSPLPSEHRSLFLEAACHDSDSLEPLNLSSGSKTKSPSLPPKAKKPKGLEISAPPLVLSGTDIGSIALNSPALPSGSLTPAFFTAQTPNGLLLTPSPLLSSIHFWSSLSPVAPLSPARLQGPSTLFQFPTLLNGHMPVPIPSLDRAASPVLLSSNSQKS
# Method in brief: as §1
# [10] = molecular target: T7, FEV (Homo sapiens, UniProt Q99581 1-238); conditions: protein: recombinant; tags: N-terminal GST; dsDNA, one strand shown
# T7 sequence: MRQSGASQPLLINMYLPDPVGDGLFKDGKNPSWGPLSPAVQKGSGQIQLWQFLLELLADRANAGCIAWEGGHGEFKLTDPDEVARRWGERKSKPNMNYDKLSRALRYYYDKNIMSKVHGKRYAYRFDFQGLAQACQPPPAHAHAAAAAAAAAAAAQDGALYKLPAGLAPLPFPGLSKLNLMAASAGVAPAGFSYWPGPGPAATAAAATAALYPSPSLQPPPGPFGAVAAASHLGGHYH
# Method in brief: as §1
# [11] = molecular target: ETV5 (Homo sapiens, UniProt P41161 1-510); conditions: protein: recombinant; tags: N-terminal GST; dsDNA, one strand shown
# Method in brief: as §1
# [12] = molecular target: HSF1 (Homo sapiens, UniProt Q00613 1-529); conditions: protein: recombinant; tags: N-terminal GST; chain copies: 3; dsDNA, one strand shown
# Method in brief: as §1
# [13] = molecular target: T8, SPIC (Homo sapiens, UniProt Q8N5J4 1-248); conditions: protein: recombinant; tags: N-terminal GST; dsDNA, one strand shown
# T8 sequence: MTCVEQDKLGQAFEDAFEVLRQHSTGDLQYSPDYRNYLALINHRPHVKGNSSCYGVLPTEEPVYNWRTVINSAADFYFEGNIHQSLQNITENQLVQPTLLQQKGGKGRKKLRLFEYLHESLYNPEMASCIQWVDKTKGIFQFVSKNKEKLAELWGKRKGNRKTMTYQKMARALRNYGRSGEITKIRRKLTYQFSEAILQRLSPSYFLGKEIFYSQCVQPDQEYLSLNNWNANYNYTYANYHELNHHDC
# Method in brief: as §1
# [14] = molecular target: ELF4 (Homo sapiens, UniProt Q99607 1-663); conditions: protein: recombinant; tags: N-terminal GST; dsDNA, one strand shown
# Method in brief: as §1
# [15] = molecular target: T9, ELK4 (Homo sapiens, UniProt P28324-2 1-405); conditions: protein: recombinant; tags: N-terminal GST; dsDNA, one strand shown
# T9 sequence: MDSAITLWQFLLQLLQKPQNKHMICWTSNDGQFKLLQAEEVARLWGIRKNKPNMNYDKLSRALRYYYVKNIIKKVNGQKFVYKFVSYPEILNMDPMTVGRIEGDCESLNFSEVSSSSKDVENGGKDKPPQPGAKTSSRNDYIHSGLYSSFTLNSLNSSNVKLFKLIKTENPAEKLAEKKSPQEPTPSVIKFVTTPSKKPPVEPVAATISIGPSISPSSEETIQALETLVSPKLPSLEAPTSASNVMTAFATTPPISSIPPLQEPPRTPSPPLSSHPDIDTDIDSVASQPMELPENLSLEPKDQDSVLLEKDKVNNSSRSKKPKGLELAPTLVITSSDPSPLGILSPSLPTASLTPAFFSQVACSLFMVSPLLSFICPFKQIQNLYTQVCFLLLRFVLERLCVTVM
# Method in brief: as §1
# [16] = molecular target: T10, ETV2 (Homo sapiens, UniProt O00321 1-342); conditions: protein: recombinant; tags: N-terminal GST; dsDNA, one strand shown
# T10 sequence: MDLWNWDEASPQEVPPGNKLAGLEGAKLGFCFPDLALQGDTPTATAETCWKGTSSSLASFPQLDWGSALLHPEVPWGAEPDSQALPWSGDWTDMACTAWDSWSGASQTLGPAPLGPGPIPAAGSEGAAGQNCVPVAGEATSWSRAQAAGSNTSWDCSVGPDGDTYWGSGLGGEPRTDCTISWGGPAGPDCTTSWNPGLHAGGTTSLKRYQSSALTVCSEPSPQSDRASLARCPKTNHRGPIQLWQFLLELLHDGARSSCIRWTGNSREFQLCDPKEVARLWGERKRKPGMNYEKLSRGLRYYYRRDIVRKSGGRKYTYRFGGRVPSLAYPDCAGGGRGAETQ
# Method in brief: as §1
# [17] = molecular target: T11, ELF3 (Homo sapiens, UniProt P78545 1-371); conditions: protein: recombinant; tags: N-terminal GST; dsDNA, one strand shown
# T11 sequence: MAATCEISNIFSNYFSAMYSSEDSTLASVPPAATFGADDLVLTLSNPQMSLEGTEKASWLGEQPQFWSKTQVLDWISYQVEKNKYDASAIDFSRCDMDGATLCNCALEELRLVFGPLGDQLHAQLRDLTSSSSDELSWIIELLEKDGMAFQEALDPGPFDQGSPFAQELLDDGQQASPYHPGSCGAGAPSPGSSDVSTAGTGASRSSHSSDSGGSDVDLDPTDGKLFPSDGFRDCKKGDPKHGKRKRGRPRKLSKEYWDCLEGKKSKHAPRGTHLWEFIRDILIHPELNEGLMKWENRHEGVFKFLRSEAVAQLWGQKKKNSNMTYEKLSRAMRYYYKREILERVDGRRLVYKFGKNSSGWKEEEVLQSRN
# Method in brief: as §1
# [18] = molecular target: CRX (Homo sapiens, UniProt O43186 1-299); conditions: protein: recombinant; tags: N-terminal GST; dsDNA, one strand shown
# Method in brief: as §1
# [19] = molecular target: ETV1 (Homo sapiens, UniProt P50549 1-477); conditions: protein: recombinant; tags: N-terminal GST; dsDNA, one strand shown
# Method in brief: as §1
# Chain of ETV5 (P41161 whole entry): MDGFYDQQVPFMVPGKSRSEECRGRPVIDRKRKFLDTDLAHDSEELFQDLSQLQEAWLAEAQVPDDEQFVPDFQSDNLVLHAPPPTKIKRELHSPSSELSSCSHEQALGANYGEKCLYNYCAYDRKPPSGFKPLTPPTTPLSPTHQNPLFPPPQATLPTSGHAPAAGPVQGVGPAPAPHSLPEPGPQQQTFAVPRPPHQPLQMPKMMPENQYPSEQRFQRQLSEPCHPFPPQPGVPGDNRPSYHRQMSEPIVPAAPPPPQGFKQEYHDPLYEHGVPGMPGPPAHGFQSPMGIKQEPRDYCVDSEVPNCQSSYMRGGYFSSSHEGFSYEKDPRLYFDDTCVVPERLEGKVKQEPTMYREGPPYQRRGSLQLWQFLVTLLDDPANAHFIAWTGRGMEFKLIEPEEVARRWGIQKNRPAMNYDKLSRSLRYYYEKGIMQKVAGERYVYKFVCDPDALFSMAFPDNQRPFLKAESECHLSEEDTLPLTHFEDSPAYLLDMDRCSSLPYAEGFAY
# Chain of HSF1 (Q00613 whole entry): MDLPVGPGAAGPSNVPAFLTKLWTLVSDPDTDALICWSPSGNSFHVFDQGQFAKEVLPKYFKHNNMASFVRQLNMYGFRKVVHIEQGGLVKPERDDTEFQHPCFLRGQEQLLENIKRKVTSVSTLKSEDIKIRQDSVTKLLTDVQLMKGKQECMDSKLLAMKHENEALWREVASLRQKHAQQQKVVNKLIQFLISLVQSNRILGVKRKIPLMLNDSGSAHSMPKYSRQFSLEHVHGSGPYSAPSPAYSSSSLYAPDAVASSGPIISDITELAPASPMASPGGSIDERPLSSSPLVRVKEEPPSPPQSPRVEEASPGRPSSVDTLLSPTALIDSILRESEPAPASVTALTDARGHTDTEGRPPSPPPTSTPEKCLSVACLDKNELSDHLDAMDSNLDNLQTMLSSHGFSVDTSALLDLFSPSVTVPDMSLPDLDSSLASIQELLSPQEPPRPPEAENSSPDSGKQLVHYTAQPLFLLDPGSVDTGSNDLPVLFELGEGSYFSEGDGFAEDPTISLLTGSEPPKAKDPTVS
# Chain of ETV1 (P50549 whole entry): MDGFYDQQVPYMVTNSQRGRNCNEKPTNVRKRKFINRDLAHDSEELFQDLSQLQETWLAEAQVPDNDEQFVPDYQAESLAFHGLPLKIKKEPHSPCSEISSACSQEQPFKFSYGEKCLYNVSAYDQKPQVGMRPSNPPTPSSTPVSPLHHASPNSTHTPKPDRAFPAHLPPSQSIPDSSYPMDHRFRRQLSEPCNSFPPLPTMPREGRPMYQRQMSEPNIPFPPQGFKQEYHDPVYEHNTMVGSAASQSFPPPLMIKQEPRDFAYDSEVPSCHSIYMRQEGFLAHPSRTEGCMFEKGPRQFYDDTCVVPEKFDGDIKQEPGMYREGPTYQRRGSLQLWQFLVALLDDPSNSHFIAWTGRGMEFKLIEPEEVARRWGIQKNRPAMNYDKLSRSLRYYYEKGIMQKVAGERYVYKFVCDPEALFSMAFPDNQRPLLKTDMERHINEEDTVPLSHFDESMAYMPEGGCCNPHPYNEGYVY
# Chain of ELF4 (Q99607 whole entry): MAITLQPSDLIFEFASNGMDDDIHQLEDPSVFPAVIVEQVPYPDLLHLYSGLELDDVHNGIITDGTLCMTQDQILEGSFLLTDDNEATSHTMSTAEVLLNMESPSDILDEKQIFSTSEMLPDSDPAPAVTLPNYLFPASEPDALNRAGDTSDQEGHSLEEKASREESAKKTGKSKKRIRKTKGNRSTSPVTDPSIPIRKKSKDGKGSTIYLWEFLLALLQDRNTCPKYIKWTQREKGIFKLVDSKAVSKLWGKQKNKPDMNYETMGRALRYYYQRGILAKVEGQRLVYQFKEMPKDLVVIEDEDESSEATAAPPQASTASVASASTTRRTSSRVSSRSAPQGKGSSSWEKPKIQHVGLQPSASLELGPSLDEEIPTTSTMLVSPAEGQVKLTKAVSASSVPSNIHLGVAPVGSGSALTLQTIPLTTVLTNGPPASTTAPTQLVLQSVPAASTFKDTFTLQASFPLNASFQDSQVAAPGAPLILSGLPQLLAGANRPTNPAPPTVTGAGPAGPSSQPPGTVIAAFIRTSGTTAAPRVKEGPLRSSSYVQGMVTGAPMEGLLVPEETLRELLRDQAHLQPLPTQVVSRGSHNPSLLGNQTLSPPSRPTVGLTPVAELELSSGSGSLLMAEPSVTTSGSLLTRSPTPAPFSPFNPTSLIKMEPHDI
# Chain of ELF1 (P32519 whole entry): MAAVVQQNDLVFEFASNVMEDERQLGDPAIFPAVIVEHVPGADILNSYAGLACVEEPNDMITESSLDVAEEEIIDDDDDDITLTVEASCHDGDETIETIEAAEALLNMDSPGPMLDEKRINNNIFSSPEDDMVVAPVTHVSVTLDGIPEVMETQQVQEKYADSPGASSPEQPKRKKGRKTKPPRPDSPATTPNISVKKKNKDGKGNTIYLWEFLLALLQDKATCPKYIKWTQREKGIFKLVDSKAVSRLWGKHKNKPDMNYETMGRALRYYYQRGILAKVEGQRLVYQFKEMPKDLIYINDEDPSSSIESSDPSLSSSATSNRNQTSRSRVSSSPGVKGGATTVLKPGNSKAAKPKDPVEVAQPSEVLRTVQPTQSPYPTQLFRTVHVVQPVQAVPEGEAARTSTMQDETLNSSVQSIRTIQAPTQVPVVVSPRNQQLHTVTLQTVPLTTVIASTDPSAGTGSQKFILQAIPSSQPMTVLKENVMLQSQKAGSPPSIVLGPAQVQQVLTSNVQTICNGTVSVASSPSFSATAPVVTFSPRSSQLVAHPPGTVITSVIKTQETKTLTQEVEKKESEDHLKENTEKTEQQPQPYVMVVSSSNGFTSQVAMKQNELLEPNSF
# Chain of SPIB (Q01892 whole entry): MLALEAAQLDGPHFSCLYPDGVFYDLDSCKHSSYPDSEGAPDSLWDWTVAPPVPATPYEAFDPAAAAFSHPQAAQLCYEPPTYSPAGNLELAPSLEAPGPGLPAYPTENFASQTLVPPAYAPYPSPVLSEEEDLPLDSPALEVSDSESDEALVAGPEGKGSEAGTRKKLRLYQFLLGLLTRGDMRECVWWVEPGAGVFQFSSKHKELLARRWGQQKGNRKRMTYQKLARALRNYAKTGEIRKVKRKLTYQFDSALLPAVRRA
# Chain of CRX (O43186 whole entry): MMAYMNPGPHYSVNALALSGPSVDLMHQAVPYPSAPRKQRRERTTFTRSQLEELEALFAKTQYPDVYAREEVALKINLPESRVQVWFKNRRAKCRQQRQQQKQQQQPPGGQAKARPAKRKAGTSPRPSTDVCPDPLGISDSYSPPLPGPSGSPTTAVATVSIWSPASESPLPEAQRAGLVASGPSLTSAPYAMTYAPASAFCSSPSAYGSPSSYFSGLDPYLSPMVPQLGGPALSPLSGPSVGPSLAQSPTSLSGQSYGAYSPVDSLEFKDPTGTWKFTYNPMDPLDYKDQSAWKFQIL
sequence,measurement,setting,value
AAACTC,binding signal,[1],"1.29 fold enrichment (6-mer frequency, TF over GST control)"
same,binding signal,[2],"1.3 fold enrichment (6-mer frequency, TF over GST control)"
same,binding signal,[3],"1.15 fold enrichment (6-mer frequency, TF over GST control)"
same,binding signal,[4],"1.17 fold enrichment (6-mer frequency, TF over GST control)"
same,binding signal,[5],"1.25 fold enrichment (6-mer frequency, TF over GST control)"
same,binding signal,[6],"1.24 fold enrichment (6-mer frequency, TF over GST control)"
same,binding signal,[7],"1.13 fold enrichment (6-mer frequency, TF over GST control)"
same,binding signal,[8],"1.18 fold enrichment (6-mer frequency, TF over GST control)"
same,binding signal,[9],"1.16 fold enrichment (6-mer frequency, TF over GST control)"
same,binding signal,[10],"1.18 fold enrichment (6-mer frequency, TF over GST control)"
same,binding signal,[11],"1.22 fold enrichment (6-mer frequency, TF over GST control)"
same,binding signal,[12],"1.18 fold enrichment (6-mer frequency, TF over GST control)"
same,binding signal,[13],"1.26 fold enrichment (6-mer frequency, TF over GST control)"
same,binding signal,[14],"1.22 fold enrichment (6-mer frequency, TF over GST control)"
same,binding signal,[15],"1.04 fold enrichment (6-mer frequency, TF over GST control)"
same,binding signal,[16],"1.3 fold enrichment (6-mer frequency, TF over GST control)"
same,binding signal,[17],"1.25 fold enrichment (6-mer frequency, TF over GST control)"
same,binding signal,[18],"1.18 fold enrichment (6-mer frequency, TF over GST control)"
same,binding signal,[19],"1.22 fold enrichment (6-mer frequency, TF over GST control)"

# From paper PMC7862700, “An all-to-all approach to the identification of sequence-specific readers for epigenetic DNA modifications on cytosine”
